From PubChem BioAssay (NCI)
About 79,000 compounds went through this panel and 15% of them were active in at least one assay; those are over-represented in the sample as a whole. Calls of active or inactive are those of the source. Cut-off read from the data, not from the text of the source: active = growth inhibition above about 70%; inactive = the rest.

How the values were obtained:
[1] = NCI Yeast Anticancer Drug Screen. Data for the rad52 strain (AID 147);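 note: 0% = growth of vehicle-treated control cultures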; details: S. cerevisiae rad52 mutant growth inhibition, hits give high values
In short: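 The repair-mutant yeast strain was incubated with compounds, then growth was read and inhibition derived relative to vehicle.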

[2] = NCI Yeast Anticancer Drug Screen. Data for the wt1 strain (AID 149);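 note: 0% = growth of vehicle-treated wt1 cultures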; details: S. cerevisiae wt1 strain (SPY 50644) growth inhibition, hits give high values
In short: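 wt1 strain grown with compound or vehicle; inhibition taken from the growth difference.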

[3] = NCI Yeast Anticancer Drug Screen. Data for the rad50EPP+ strain (AID 151);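 note: 0% = growth of vehicle-treated control cultures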; details: S. cerevisiae rad50 mutant strain, hits give high values
In short: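 Vehicle-normalised growth inhibition; rad50EPP+ yeast strain, altered in DNA damage repair, compound-treated.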

[4] = NCI Yeast Anticancer Drug Screen. Data for the mgt1 strain (AID 153); details: S. cerevisiae mgt1 mutant growth inhibition, hits give high values
In short: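 Vehicle-normalized growth inhibition is determined in mgt1 yeast, a strain selected for a defined alteration in DNA repair or cell cycle control.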

[5] = NCI Yeast Anticancer Drug Screen. Data for the rad50 strain (AID 155);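 note: 0% = growth of vehicle-only cultures of the same strain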; details: S. cerevisiae rad50 strain growth inhibition, hits give high values
In short: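 DNA repair mutant yeast, compound exposure, growth read-out; inhibition is taken relative to vehicle.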

[6] = NCI Yeast Anticancer Drug Screen. Data for the mec2-1 strain (AID 157); details: S. cerevisiae mec2-1 strain, hits give high values
In short: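 Mutant yeast (mec2-1) grown with compound; growth inhibition relative to vehicle control reported.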

[7] = NCI Yeast Anticancer Drug Screen. Data for the rad14 strain (AID 159);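 note: 0% = growth of vehicle-treated control cultures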; details: S. cerevisiae rad14 strain growth inhibition, hits give high values
In short: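 DNA repair-defective yeast, compound-exposed; % growth inhibition derived by comparison with vehicle-treated controls.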

[8] = NCI Yeast Anticancer Drug Screen. Data for the sgs1 mgt1 strain (AID 161);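 note: 0% = growth of cultures given vehicle only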; details: S. cerevisiae sgs1 mgt1 strain, hits give high values
In short: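 Percent growth inhibition was derived by comparing compound-exposed mutant yeast with vehicle-exposed cultures. The strain carries alterations in DNA damage repair.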

[9] = NCI Yeast Anticancer Drug Screen. Data for the CLN2oe strain (AID 163);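 note: 0% = growth of vehicle-only control cultures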; details: S. cerevisiae CLN2oe strain, hits give high values
In short: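 Compounds are applied to yeast harbouring a defined cell-cycle control change; reduced growth compared with vehicle-treated controls gives the value.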

[10] = NCI Yeast Anticancer Drug Screen. Data for the cln2 rad14 strain (AID 165);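 note: 0% = growth equal to vehicle treated cultures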; details: S. cerevisiae cln2 rad14 strain, hits give high values
In short: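 Readout is yeast growth inhibition versus vehicle-treated controls, using a strain with cln2 and rad14 alterations exposed to compound.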

[11] = NCI Yeast Anticancer Drug Screen. Data for the bub3 strain (AID 167); details: S. cerevisiae bub3 mutant strain, hits give high values
In short: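 In this screen, a yeast mutant lacking normal mitotic checkpoint function is challenged with compound. Relative growth versus vehicle gives the inhibition value.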

[12] = NCI Yeast Anticancer Drug Screen. Data for the wt2 strain (AID 169);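 note: 0% = growth of vehicle-treated yeast cultures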; details: S. cerevisiae wt2 strain growth inhibition, hits give high values
In short: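 Against vehicle-treated controls, the growth of yeast exposed to each compound was compared, and the inhibition was recorded.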

[13] = NCI Yeast Anticancer Drug Screen. Data for the mlh1 strain (AID 171);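 note: 0% = growth of vehicle-treated control cultures of the same strain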; details: S. cerevisiae mlh1 strain growth inhibition, hits give high values
In short: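 Measured: yeast growth. Reference: vehicle-treated controls. Organism: strain with a defined alteration affecting DNA damage repair or cell cycle control, treated with compound.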

[14] = NCI Yeast Anticancer Drug Screen. Data for the sgs1 strain (AID 173);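 note: 0% = growth of vehicle-only control cultures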; details: S. cerevisiae sgs1 mutant, hits give high values
In short: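 Each compound was added to cultures of the altered yeast strain. Growth was recorded, and inhibition was derived by comparison with vehicle controls.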

[15] = NCI Yeast Anticancer Drug Screen. Data for the mlh1 rad18 strain (AID 175); details: S. cerevisiae mlh1 rad18 strain growth inhibition, hits give high values
In short: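 Genetically defined yeast (DNA repair-deficient) exposed to compounds; growth inhibition determined relative to vehicle.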

[16] = NCI Yeast Anticancer Drug Screen. Data for the rad18 strain (AID 177); details: S. cerevisiae rad18 mutant growth inhibition, hits give high values
In short: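 Vehicle-treated cultures served as the baseline for scoring compound-induced growth inhibition in DNA-repair-mutant yeast.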

[17] = at 5.0 µM (retest, dose inferred, filed as 0.5)
[18] = at 50.0 µM (retest, dose inferred, filed as 5.0)

Measured: growth inhibition

CCOP(=O)(OCC)C(Cc1ccccc1)N=C(c1ccccc1)c1ccccc1 (stereo unspecified)
inactive: [1]; at 1.2 µM -21% | [1]; at 3.7 µM -16% | [1]; at 11.0 µM 4% | [2]; at 1.2 µM -18% | [2]; at 3.7 µM -28% | [2]; at 11.0 µM -5% | [3]; at 1.2 µM 8% | [3]; at 3.7 µM 12% | [3]; at 11.0 µM 44% | [4]; at 1.2 µM 16% | [4]; at 3.7 µM -6% | [4]; at 11.0 µM 10% | [5]; at 1.2 µM -12% | [5]; at 3.7 µM -7% | [5]; [17] 12% | [5]; at 11.0 µM 27% | [5]; [18] 7% | [6]; at 1.2 µM 18% | [6]; at 3.7 µM 8% | [6]; [17] -3% | [6]; at 11.0 µM 18% | [6]; [18] 4% | [7]; at 1.2 µM 2% | [7]; at 3.7 µM -6% | [7]; at 11.0 µM -8% | [8]; [17] -14% | [8]; [18] -1% | [9]; at 1.2 µM -50% | [9]; at 3.7 µM -18% | [9]; at 11.0 µM -21% | [10]; [17] -1% | [10]; [18] -1% | [11]; at 1.2 µM -35% | [11]; at 3.7 µM -35% | [11]; [17] -7% | [11]; at 11.0 µM -41% | [11]; [18] -11% | [12]; at 1.2 µM 6% | [12]; at 3.7 µM 6% | [12]; at 11.0 µM -2% | [13]; at 1.2 µM 1% | [13]; at 3.7 µM 0% | [13]; at 11.0 µM 5% | [14]; at 1.2 µM 7% | [14]; at 3.7 µM 10% | [14]; at 11.0 µM 15% | [15]; [17] -18% | [15]; [18] 22% | [16]; at 1.2 µM 8% | [16]; at 3.7 µM 4% | [16]; at 11.0 µM 29%
active: [1]; at 33.0 µM 91% | [1]; at 100.0 µM 98% | [2]; at 33.0 µM 95% | [2]; at 100.0 µM 98% | [3]; at 33.0 µM 81% | [3]; at 100.0 µM 94% | [4]; at 33.0 µM 86% | [4]; at 100.0 µM 98% | [5]; at 33.0 µM 96% | [5]; at 50.0 µM 98.6% | [5]; at 100.0 µM 98% | [6]; at 33.0 µM 97% | [6]; at 50.0 µM 70.5% | [6]; at 100.0 µM 98% | [7]; at 33.0 µM 73% | [7]; at 100.0 µM 98% | [8]; at 50.0 µM 98.8% | [9]; at 33.0 µM 87% | [9]; at 100.0 µM 98% | [10]; at 50.0 µM 97.8% | [11]; at 33.0 µM 88% | [11]; at 50.0 µM 99% | [11]; at 100.0 µM 98% | [12]; at 33.0 µM 97% | [12]; at 100.0 µM 98% | [13]; at 33.0 µM 90% | [13]; at 100.0 µM 98% | [14]; at 33.0 µM 93% | [14]; at 100.0 µM 97% | [15]; at 50.0 µM 98.7% | [16]; at 33.0 µM 87% | [16]; at 100.0 µM 98%

COc1cc(C2c3cc4c(cc3OC(NNc3ccccc3)C2C)OCO4)cc(OC)c1OC (stereo unspecified)
active: [1]; at 33.0 µM 93% | [1]; at 100.0 µM 75% | [2]; at 33.0 µM 74% | [2]; at 100.0 µM 94% | [4]; at 33.0 µM 82% | [4]; at 100.0 µM 89% | [5]; at 33.0 µM 92% | [5]; [18] 96% | [5]; at 100.0 µM 73% | [6]; [18] 96% | [6]; at 100.0 µM 91% | [7]; at 100.0 µM 75% | [8]; [18] 97% | [9]; at 33.0 µM 89% | [9]; at 100.0 µM 79% | [10]; [18] 95% | [11]; at 11.0 µM 73% | [11]; at 33.0 µM 89% | [11]; [18] 94% | [11]; at 50.0 µM 88.2% | [11]; at 100.0 µM 83% | [12]; at 33.0 µM 96% | [12]; at 100.0 µM 90% | [14]; at 33.0 µM 88% | [14]; at 100.0 µM 94% | [15]; [18] 94% | [15]; at 50.0 µM 77% | [16]; at 33.0 µM 94% | [16]; at 100.0 µM 84%
inactive: [1]; at 1.2 µM 36% | [1]; at 3.7 µM 44% | [1]; at 11.0 µM 59% | [2]; at 1.2 µM 16% | [2]; at 3.7 µM 9% | [2]; at 11.0 µM 19% | [3]; at 1.2 µM 39% | [3]; at 3.7 µM 42% | [3]; at 11.0 µM 48% | [3]; at 33.0 µM 47% | [3]; at 100.0 µM 67% | [4]; at 1.2 µM 13% | [4]; at 3.7 µM 23% | [4]; at 11.0 µM 26% | [5]; at 1.2 µM 23% | [5]; at 3.7 µM 33% | [5]; [17] 14% | [5]; at 11.0 µM 52% | [5]; at 50.0 µM 12.3% | [6]; at 1.2 µM 2% | [6]; at 3.7 µM 5% | [6]; [17] 10% | [6]; at 11.0 µM 16% | [6]; at 33.0 µM 63% | [6]; at 50.0 µM 40.5% | [7]; at 1.2 µM -2% | [7]; at 3.7 µM 1% | [7]; at 11.0 µM 29% | [7]; at 33.0 µM 52% | [8]; [17] -4% | [8]; at 50.0 µM 20.6% | [9]; at 1.2 µM 41% | [9]; at 3.7 µM 40% | [9]; at 11.0 µM 46% | [10]; [17] 17% | [10]; at 50.0 µM 53% | [11]; at 1.2 µM 7% | [11]; at 3.7 µM 20% | [11]; [17] 19% | [12]; at 1.2 µM -2% | [12]; at 3.7 µM -13% | [12]; at 11.0 µM 41% | [13]; at 1.2 µM 16% | [13]; at 3.7 µM 23% | [13]; at 11.0 µM 24% | [13]; at 33.0 µM 26% | [13]; at 100.0 µM 30% | [14]; at 1.2 µM 29% | [14]; at 3.7 µM 37% | [14]; at 11.0 µM 34% | [15]; [17] 36% | [16]; at 1.2 µM 52% | [16]; at 3.7 µM 56% | [16]; at 11.0 µM 64%
